For experiment [1], the target named is Metallo-beta-lactamase type 2 (Klebsiella pneumoniae) (UniProt C7C422). The experiment can be described thus: qHTS to identify inhibitors of the New Delhi Metallo-beta-lactamase (NDM): assay validation screen against the NCATS LOPAC Collection (AID 1794843).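 Note: nitrocefin turnover by NDM-1 measured as 485 nm absorbance at plateau; series mostly up to about 38 µM; % is set by controls: 0 for no effect and ±100 for the full control effect.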 In short, it runs like this:
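NDM-1 at 2 nM final in 50 mM HEPES pH 7.0, 1 uM ZnSO4, 0.01% Tween20, preincubated with LOPAC compounds pinned in DMSO; 50 uM nitrocefin (stock) added. Hydrolysis read as absorbance at 485 nm in the plateau phase.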
For orientation: Quantitative high-throughput screening tests each substance at several concentrations.

In experiment [2] the target is Glutathione peroxidase 1 (Homo sapiens) (UniProt P07203). The experiment can be described thus: Primary qHTS Assay for Inhibitors of Recombinant Selenoprotein Glutathione Peroxidase 1 (GPX1) (AID 1845191). For activity, negative = inhibition: % is set by controls: 0 for no effect and ±100 for the full control effect. Note: nearly all actives have a fitted effect of over 65% in size. In short, it runs like this:
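10 nM GPX1 + cpd, 30 min RT; start w/ 1 mM GSH, 0.5 mM cumene hydroperoxide, 0.5 mM NADPH, 100 nM GR, 0.01% BSA; buffer 50 mM Tris-HCl pH 7.5, 2 mM EDTA, 150 mM NaCl; Fl 340/450, 0 & 15 min.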

Experiment [3] has as its target Phospholipid hydroperoxide glutathione peroxidase GPX4 (Homo sapiens) (UniProt P36969). The experiment in a line: Primary qHTS Assay for Inhibitors of Recombinant Selenoprotein Glutathione Peroxidase 4 (GPX4) (AID 1845192). Note: nearly all actives have a fitted effect of over 65% in size. In short, it runs like this: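 NADPH consumption, followed by fluorescence at 340/450 nm between 0 and 15 min, reports GPX4 activity via coupled glutathione reductase (100 nM). Enzyme 200 nM was pre-exposed to compound 30 min; 0.5 mM cumene hydroperoxide and 1 mM GSH served as substrates.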

Experiment [4] is described as follows: Primary fluorescence-based thiol-reactive (MSTI) qHTS assay for identification of artifact compounds. (AID 1845221).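 Note: series mostly up to about 54 µM; thiol-reactive compounds lower the probe fluorescence signal; nearly all actives have a fitted effect of over 65% in size.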 The method, boiled down: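 In PBS pH 7.4 with 2% DMSO, each compound met 4 uM MSTI for one hour at ambient temperature, shielded from light, before fluorescence detection.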
Experiment [5] concerns Nanoluciferase (engineered Oplophorus gracilirostris luciferase). The experiment can be described thus: Primary Nanoluciferase (NLuc) qHTS assay for identification of artifact compounds. (AID 1845222).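 Note: series mostly up to about 54 µM; 0% = DMSO and -100% = no enzyme.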 The method, boiled down:
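Compounds are pinned into diluted (1:55) conditioned medium of NLuc-expressing S16 cells and held 15 min at room temperature protected from light. Nano-Glo substrate follows, and luminescence is read 5 min later.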

A short description of experiment [6]: Quantitative High-Throughput drug screen in 47 multiple myeloma cell lines against the NCATS MIPE library collection: Delta47_JCRB cell viability assay (AID 1918925; note: nearly all actives have a fitted effect of over 45% in size; note: potency is the fitted concentration of half-maximal effect). In short, it runs like this:
(§1)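 Myeloma cells (500 per well) were exposed to MIPE 4.0 compounds by pin transfer and incubated 48 hours at 37C, 5% CO2. Viability was read as ATP by CellTiter-Glo luminescence, normalised to DMSO (100%) and media-only (0%) wells.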

Experiment [7] in a line: Quantitative High-Throughput drug screen in 47 multiple myeloma cell lines against the NCATS MIPE library collection: EJM_DSMZ cell viability assay (AID 1918926; note: nearly all actives have a fitted effect of over 30% in size; note: potency is the fitted concentration of half-maximal effect). In short, it runs like this:
as §1

Experiment [8] is described as follows: Quantitative High-Throughput drug screen in 47 multiple myeloma cell lines against the NCATS MIPE library collection: AMO1_DSMZ cell viability assay (AID 1918927; note: nearly all actives have a fitted effect of over 30% in size; note: potency is the fitted concentration of half-maximal effect). The method, boiled down:
as §1

The nature of experiment [9]: Quantitative High-Throughput drug screen in 47 multiple myeloma cell lines against the NCATS MIPE library collection: ARD_JJKsccE7 cell viability assay (AID 1918929; note: potency is the fitted concentration of half-maximal effect). In short, it runs like this: as §1
Experiment [10] in a line: Quantitative High-Throughput drug screen in 47 multiple myeloma cell lines against the NCATS MIPE library collection: Karpas620_DSMZ cell viability assay (AID 1918959). Note: nearly all actives have a fitted effect of over 30% in size. Note: potency is the fitted concentration of half-maximal effect. The method, boiled down:
(§2)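 Primary qHTS used for cherry-picking: cells at 500/well, library compounds for 48 h (37C, 5% CO2), luminescent ATP assay.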

Experiment [11] is described as follows: Quantitative High-Throughput drug screen in 47 multiple myeloma cell lines against the NCATS MIPE library collection: FR4_PLB cell viability assay (AID 1918924; note: nearly all actives have a fitted effect of over 35% in size; note: potency is the fitted concentration of half-maximal effect). In short, it runs like this:
as §2

A short description of experiment [12]: Quantitative High-Throughput drug screen in 47 multiple myeloma cell lines against the NCATS MIPE library collection: ARP1_JJKsccF8 cell viability assay (AID 1918928; note: nearly all actives have a fitted effect of over 40% in size; note: potency is the fitted concentration of half-maximal effect). In short, it runs like this: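 Myeloma cells at 500 per well in 1536-well format treated with MIPE 4.0 library by pin transfer for 48 h at 37C, 5% CO2. Viability from ATP luminescence (CellTiter-Glo), normalized to DMSO (100%) and media-only (0%) wells.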

The nature of experiment [13]: Primary redox qHTS assay for identification of artifact compounds. (AID 1845223). The method, boiled down:
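Amplex Red (25 uM) and HRP (250 mU/mL) in HBSS, with compounds for 15 min, then 250 uM DTT for 30 min, room temperature, dark. Fluorescence 525/598 nm read; normalized to DMSO and 10 uM DA3003; Hill fit.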

The nature of experiment [14]: Viability counterscreen for antagonist of constitutive androstane receptor (CAR) against the NCATS DSHEA and TCM libraries (AID 1794837).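 Note: compound exposure lasted 24 h before viability reading; 0% is about no effect.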 The method, boiled down:
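Fluorescence from CellTiter-Fluor reports live-cell protease activity in HepG2-CYP2B6-hCAR cells treated for 24 h with substances alongside 48 uM CITCO.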
(The purpose of a counterscreen is to sort out artefacts and off-target activity.)

Experiment [15] can be described thus: Viability counterscreen for agonist of constitutive androstane receptor (CAR) against the NCATS DSHEA and TCM libraries (AID 1794838).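 Note: cells exposed to compound for 24 h; 0% is about no effect.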 In short, it runs like this: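 In agonist mode, PK11195 is added at 0.75 uM final to HepG2-CYP2B6-hCAR cells dosed with test substances. Cultures incubate 24 h at 37C before a protease-based fluorogenic viability readout.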

Experiment [16] has as its target Nuclear receptor subfamily 1 group I member 3 (Homo sapiens) (UniProt Q14994). The experiment can be described thus: Primary qHTS for agonist of constitutive androstane receptor (CAR) against the NCATS DSHEA and TCM libraries (AID 1794839).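 Note: HepG2 cells expressing human CAR with a CYP2B6 reporter plus PK11195 antagonist; luciferase reporter luminescence read with ONE-Glo; 0% is about no effect.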 The method, boiled down:
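Cells stably carrying hCAR and a CYP2B6 reporter (HepG2 background) are seeded and allowed 5 h to adhere. Substances at multiple concentrations are added alongside 0.75 µM PK11195, and luciferase signal is measured after 24 h.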

Experiment [17] is described as follows: HepG2 viability counterscreen (readout 2: ATP content) against the NCATS DSHEA and TCM libraries (AID 1794840).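 Note: HepG2 cells exposed to substances for about 24 h; 0% is about no effect.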 In short, it runs like this:
(§3)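 Cytotoxicity was assessed in HepG2 cells plated at 1,000 cells/well and exposed for about 24 hours to a concentration series. Protease activity and ATP content were measured sequentially in each well.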

The nature of experiment [18]: HepG2 viability counterscreen (readout 1: protease activity) against the NCATS DSHEA and TCM libraries (AID 1794841).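 Note: cells exposed to compounds for about 24 h before the protease read; 0% is about no effect.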 The method, boiled down:
as §3

Experiment [19] in a line: NCATS anti-infectives library activity on the primary C. elegans qHTS viability assay (AID 1745855; calls by dose curve). In short, it runs like this:
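Viability is taken from GFP fluorescence of PE254-GFP-FLuc C. elegans imaged by laser cytometry over 7 days. Ten L1 worms per well grow at 21 °C on TOP10 E. coli capsules with titrated compound; levamisole marks toxicity.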

A number with no mark means an inactive call. Results filed as inconclusive are left out. Calls of active or inactive are those of the source. Unless noted, calls come from the whole dose curve; as a rule, active = well fitted curve in the direction sought with a large enough effect; inconclusive = small, poorly fitted or top-dose-only effect, or another doubt; inactive = no such curve, though single readings can be large; an effect the other way counts as inactive or inconclusive.

Sequence of Phospholipid hydroperoxide glutathione peroxidase GPX4 (Homo sapiens) (P36969 whole entry, looked up): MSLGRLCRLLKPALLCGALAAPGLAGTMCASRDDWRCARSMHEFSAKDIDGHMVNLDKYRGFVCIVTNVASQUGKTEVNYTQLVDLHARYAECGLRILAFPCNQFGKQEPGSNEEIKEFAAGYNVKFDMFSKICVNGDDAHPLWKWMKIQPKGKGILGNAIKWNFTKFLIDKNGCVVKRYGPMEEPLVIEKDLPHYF
Sequence of Glutathione peroxidase 1 (Homo sapiens) (P07203 whole entry, looked up): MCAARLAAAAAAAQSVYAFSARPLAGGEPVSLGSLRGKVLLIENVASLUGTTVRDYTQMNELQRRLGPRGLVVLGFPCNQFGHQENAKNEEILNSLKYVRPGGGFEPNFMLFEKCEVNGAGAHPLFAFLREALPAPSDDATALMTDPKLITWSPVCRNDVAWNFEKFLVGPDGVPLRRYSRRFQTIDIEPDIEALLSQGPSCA
Sequence of Metallo-beta-lactamase type 2 (Klebsiella pneumoniae) (C7C422 whole entry, looked up): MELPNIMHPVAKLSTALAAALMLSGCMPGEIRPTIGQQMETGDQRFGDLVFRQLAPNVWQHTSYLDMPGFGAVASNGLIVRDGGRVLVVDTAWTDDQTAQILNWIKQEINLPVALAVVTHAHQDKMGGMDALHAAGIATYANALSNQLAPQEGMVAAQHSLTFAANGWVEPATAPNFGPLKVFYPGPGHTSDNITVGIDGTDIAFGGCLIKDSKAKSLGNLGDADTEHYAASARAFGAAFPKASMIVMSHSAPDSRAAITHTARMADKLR
Sequence of Nuclear receptor subfamily 1 group I member 3 (Homo sapiens) (Q14994 whole entry, looked up): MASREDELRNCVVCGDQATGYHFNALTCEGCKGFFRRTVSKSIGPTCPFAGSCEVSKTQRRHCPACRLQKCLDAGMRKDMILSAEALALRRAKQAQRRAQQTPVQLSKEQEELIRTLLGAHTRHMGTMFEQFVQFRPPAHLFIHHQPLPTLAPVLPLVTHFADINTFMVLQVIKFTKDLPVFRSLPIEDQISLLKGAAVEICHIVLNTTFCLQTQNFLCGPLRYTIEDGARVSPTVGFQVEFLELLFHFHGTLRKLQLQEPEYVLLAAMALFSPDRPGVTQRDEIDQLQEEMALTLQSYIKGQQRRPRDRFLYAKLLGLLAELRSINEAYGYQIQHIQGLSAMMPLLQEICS

As to `CS(=O)(=O)c1cccc(CNc2nc(Nc3ccc4c(c3)CCC(=O)N4)ncc2C(F)(F)F)c1`, the compound was classed as inactive in [1] and in [5]. The Potency result in [2], in [3] and in experiment [4] was “inactive” in each case. Moreover, the Potency was 18.7 µM (active) in [6]; 23.5 µM (active) in experiment [7]; 9.35 µM (active) in experiment [8]; 5.9 µM (active) in [9]; 4.69 µM (active) in experiment [10].

Turning to `Cn1cnc([N+](=O)[O-])c1Sc1ncnc2nc[nH]c12`, the result in experiment [1] was inactive. The Potency result in [2], in experiment [3] and in experiment [7] was “inactive” each time. The Potency in experiment [11] is 0.418 µM (active); in experiment [9] it was 1.18 µM (active).

`CCn1cc(C(=O)O)c(=O)c2cc(F)c(N3CCNC(C)C3)c(F)c21` (centres undefined): the call in experiment [1] was inactive. The Potency entry in experiment [2], in experiment [3], in experiment [11], in experiment [7], in [8] and in experiment [12] was “inactive” each time. Besides, the Potency entry in [9] and in experiment [10] was “inactive” in each case.

Take `NCCCC(N)(C(=O)O)C(F)F` (centres undefined): in experiment [1], the compound was called inactive. In addition, the Potency result in experiment [2], in experiment [3], in [7] and in experiment [10] was “inactive” each time. Besides, the Potency in experiment [11] is 16.6 µM (active).

Take `CCN(CC)CCCC(C)Nc1ccnc2cc(Cl)ccc12` (centres undefined): the compound was classed as inactive in [1]. The Potency entry in [2], in experiment [3], in experiment [11], in experiment [6] and in experiment [7] was “inactive” throughout. In experiment [4], the activity change, negative = thiol reactive was -0.305% [at 11.5 µM]. Besides, the activity, negative = inhibition in experiment [5] is 2.98% [at 11.6 µM]. For the same compound, the redox activity (% of DA3003) in experiment [13] is -9.33% [at 11.5 µM]. Moreover, in [8], the Potency was 0.187 µM (active).

With `NC(=O)c1cnccn1`, the result in [14], in experiment [15], in [16], in experiment [17], in experiment [18] and in [1] was inactive. For the same compound, the Potency result in [2], in experiment [3], in experiment [11], in experiment [6], in experiment [7] and in experiment [8] was “inactive” in each case. Moreover, the Potency entry in [12], in experiment [9] and in experiment [10] was “inactive” throughout.

Regarding `Cc1oncc1C(=O)Nc1ccc(C(F)(F)F)cc1`, the compound was called inactive in experiment [1]. For the same compound, the Potency result in experiment [2], in [3], in [11], in experiment [8], in [9] and in [10] was “inactive” in each case. In experiment [7], the Potency is 20.9 µM (active).

Take `CO[C@@H]1[C@H](N(C)C(=O)c2ccccc2)C[C@H]2O[C@]1(C)n1c3ccccc3c3c4c(c5c6ccccc6n2c5c31)C(=O)NC4`: the Potency result in experiment [19], in [2] and in experiment [11] was “inactive” in each case. In addition, the Potency in experiment [6] is 1.05 µM (active); in experiment [8], 0.833 µM (active); in experiment [12], 2.35 µM (active); in experiment [9], 1.05 µM (active); in experiment [10], 1.66 µM (active).

In the case of `Cc1[nH]c(=O)c(C#N)cc1-c1ccc2nccn2c1`, in [1], the compound was called inactive. The Potency entry in experiment [2], in [3], in experiment [11], in [6], in experiment [7] and in [12] was “inactive” throughout. The Potency result in experiment [9] was “inactive”.

Take `OC(CCN1CCCCC1)(c1ccccc1)C1CC2C=CC1C2` (centres undefined): the outcome in [1] was inactive. The Potency result in experiment [2], in [3], in experiment [11], in experiment [6], in experiment [7] and in experiment [8] was “inactive” in each case. The Potency result in [12] and in experiment [10] was “inactive” throughout.

Values taken from PubChem BioAssay (NCATS).
